{
  "source": "PubChem BioAssay (EPA / NIEHS)",
  "note": "Calls of active or inactive are those of the source. How the source made its calls: active means hit-call score of the fitted dose curve at least 0.9, where 1 is the maximum; inactive means score below 0.9.",
  "data": [
    {"read-out": "Interferon-gamma inducible Protein 10 (IP10), CXCL10 (gene 3627)", "assay": "BSK_hDFCGF_IP10: BioMAP Diversity Plus: hDFCGF Assay for Interferon-gamma inducible Protein 10 (IP10) Biomarker Activity (AID 2283053)", "conditions": "primary human foreskin fibroblasts; actives raise or lower the signal", "protocol": "BSK_hDFCGF is a cell-based, multiplexed-readout assay that uses foreskin fibroblast, a human skin primary cell, with measurements taken at 24 hours after chemical dosing in a 96-well plate.BSK_hDFCGF_IP10 is an assay component measured in the BSK_hDFCGF assay. It measures IP-10 antibody related to regulation of gene expression using ELISA technology.Data from the assay component BSK_hDFCGF_IP10 was analyzed into 1 assay endpoint. This assay endpoint, BSK_hDFCGF_IP10, was analyzed with bidirectional fitting relative to DMSO as the negative control and baseline of activity. Using a type of binding reporter, gain or loss-of-signal activity can be used to understand changes in the signaling as they relate to the gene CXCL10. Furthermore, this assay endpoint can be referred to as a primary readout, because this assay has produced multiple assay endpoints where this one serves a signaling function. To generalize the intended target to other relatable targets, this assay endpoint is annotated to the cytokine intended target family, where the subfamily is chemotactic factor.\nThe levels of cell surface (or secreted, indicated by the prefix \"s\") biomarker endpoints were measured by ELISA. Overt cytotoxicity to cells in confluent adherent cultures (all systems other than the BT system) was assessed by measuring total protein levels using sulforhodamine B (SRB) staining in parallel cultures at the time of biomarker measurements, indicated as SRB endpoints. For proliferation assays for adherent cell types, individual cell types are cultured at sub-confluence and relative cell numbers quantified by SRB staining at time points optimized for each system (48 h: 3C and CASM3C systems; 72 h: BT and HDF3CGF systems; 96 h: SAg system). SRB was performed by staining cells with 0.1% SRB after fixation with 10% TCA and reading wells at 560 nm.Viability and proliferation of PBMC (T cells) was quantified by Alamar Blue reduction for the SAg and BT systems. For PBMC viability (referred to as PBMC Cytotoxicity within the assay endpoint names), cells were plated (75,000/well in a 96-well plate) and then chemical samples added for 1 h before addition of activators, SEB and TSST-1 (20 ng/mL final concentration each). Cells were incubated for 90 h. Then, Alamar Blue (20 uL/well) (Invitrogen, Cat DAL1100) was added for 6 h, and the plates were read with a fluorescence microplate reader at 546/580 nm (excitation/emission). For PBMC proliferation, cells were plated and activated as above but incubated for only 16 h prior to addition of Alamar Blue. Plates were read after 6 h.", "values": [
      {"smiles": "O=c1[nH]sc2ccccc12", "AC50": "4.08 µM (active)"},
      {"smiles": "CO[C@H]1/C=C/O[C@@]2(C)Oc3c(C)c(O)c4c(O)c(c(/C=N/N5CCN(C)CC5)c(O)c4c3C2=O)NC(=O)/C(C)=C\\C=C\\[C@H](C)[C@H](O)[C@@H](C)[C@@H](O)[C@@H](C)[C@H](OC(C)=O)[C@@H]1C", "outcome": "inactive"},
      {"smiles": "O=C(O)Cn1c(=O)n(Cc2ccc(Br)cc2F)c(=O)c2ccc(Cl)cc21", "outcome": "inactive"},
      {"smiles": "OC12N=C(c3ccccc3)SC1Cc1cc(Cl)ccc12", "note": "(stereo not given)", "outcome": "inactive"},
      {"smiles": "Clc1cc(Cl)c2c(c1)N=C1CCCCCN1C2", "outcome": "inactive"},
      {"smiles": "c1ccc2n[nH]nc2c1", "outcome": "inactive"},
      {"smiles": "Cc1cccc2ccccc12", "outcome": "inactive"},
      {"smiles": "CN(C)C(=O)C1(N2CCCCC2)CCN(CC[C@@]2(c3ccc(Cl)c(Cl)c3)CN(C(=O)c3ccccc3)CCO2)CC1", "AC50": "27.2 µM (active)"},
      {"smiles": "Cc1cn([C@H]2C[C@H](N=[N+]=[N-])[C@@H](CO)O2)c(=O)[nH]c1=O", "outcome": "inactive"},
      {"smiles": "CCCCCCCCCCCO", "AC50": "36.8 µM (active)"},
      {"smiles": "CCCC(=O)OCCC(C)C", "outcome": "inactive"},
      {"smiles": "NC(=O)c1nc(-c2cccc(-c3cc(F)ccc3OCC(F)(F)C(F)(F)F)c2)n[nH]1", "AC50": "35 µM (active)"},
      {"smiles": "Oc1ccccc1", "outcome": "inactive"},
      {"smiles": "CC(C)(C)c1csc(-c2cc3cc(OCc4ccccc4CC(=O)O)ccc3o2)n1", "AC50": "10.2 µM (active)"},
      {"smiles": "CC1(C)NC(=O)N(c2ccc([N+](=O)[O-])c(C(F)(F)F)c2)C1=O", "outcome": "inactive"},
      {"smiles": "C[C@]12CC[C@@H]3c4ccc(O)cc4CC[C@H]3[C@@H]1CCC2=O", "outcome": "inactive"},
      {"smiles": "CCCCCCCCOC(=O)c1cc(O)c(O)c(O)c1", "AC50": "12.7 µM (active)"},
      {"smiles": "O=C=NCCCCCCN=C=O", "outcome": "inactive"},
      {"smiles": "O=C1O[C@H]([C@@H](O)CO)C(O)=C1O", "outcome": "inactive"},
      {"smiles": "CC[C@@H]1C[C@H](N(Cc2cc(C(F)(F)F)cc(C(F)(F)F)c2)C(C)=O)c2cc(C(F)(F)F)ccc2N1C(=O)OC(C)C", "AC50": "1.22 µM (active)"},
      {"smiles": "COc1cccc([C@H](O)C2CCN(CCc3ccc(F)cc3)CC2)c1OC", "outcome": "inactive"},
      {"smiles": "Cc1oc2c(NC(=O)c3c(Cl)cccc3Cl)cccc2c1C(C)(C)O", "outcome": "inactive"},
      {"smiles": "O=C(Nc1ccc(Cl)cc1)Nc1ccc(Cl)c(Cl)c1", "AC50": "0.148 µM (active)"},
      {"smiles": "COc1cc(C(=O)NC2CCN(C)CC2)ccc1Nc1ncc2c(n1)N(C1CCCC1)CC(F)(F)C(=O)N2C", "AC50": "11.9 µM (active)"},
      {"smiles": "O=C(O)c1ccccc1-n1cc(C(=O)O)c(=O)c2cc(Nc3c(F)cc(F)cc3Cl)c(Cl)cc21", "outcome": "inactive"},
      {"smiles": "O=C1c2ccccc2C(=O)N1CCc1noc(-c2ccc(CN3CCCCCC3)s2)n1", "outcome": "inactive"},
      {"smiles": "CC(C)(O)c1ccc(CNC(=O)c2cccnc2Oc2ccc3nonc3c2)cc1", "outcome": "inactive"},
      {"smiles": "c1ccc(C[n+]2cccc3ccccc32)cc1", "outcome": "inactive"},
      {"smiles": "CCOC(=O)O[C@H](C)OC(=O)c1ccc2c(c1)cc(C(=O)NC1CCN(C(C)C)CC1)n2Cc1cc(-c2ccc(Cl)s2)on1", "AC50": "4.62 µM (active)"},
      {"smiles": "O=C(O)Cc1cc(I)c(Oc2ccc(O)c(I)c2)c(I)c1", "outcome": "inactive"},
      {"smiles": "CN(C)c1ccc(C(=C2C=CC(=[N+](C)C)C=C2)c2ccc(N(C)C)cc2)cc1", "AC50": "4.07 µM (active)"},
      {"smiles": "O=C(OCCCCCCOC(=O)c1ccccc1)c1ccccc1", "outcome": "inactive"},
      {"smiles": "O=C1CCC(C2CCCCC2)CC1", "AC50": "33.1 µM (active)"},
      {"smiles": "Cc1ccc2oc(CN(Cc3ccccc3)C(=O)Nc3c(F)cc(F)cc3F)c(-c3ccc(Cl)cc3)c2c1", "AC50": "5.68 µM (active)"},
      {"smiles": "Cc1occc1C(=O)Nc1ccc(C(=O)N2CCC(F)(F)/C(=C\\C(=O)N3CCC(N4CCCCC4)CC3)c3ccccc32)cc1", "outcome": "inactive"},
      {"smiles": "O=C(O)c1ccccc1C(=O)OCc1ccccc1", "outcome": "inactive"},
      {"smiles": "Cc1cc(F)ccc1-c1cc(N2CC[C@@H](O)[C@H]2CO)ncc1N(C)C(=O)C(C)(C)c1cc(C(F)(F)F)cc(C(F)(F)F)c1", "AC50": "14.9 µM (active)"},
      {"smiles": "CN1C(=O)CC[C@H]1c1cccnc1", "outcome": "inactive"},
      {"smiles": "CC/C(=C(/CC)c1ccc(O)cc1)c1ccc(O)cc1", "AC50": "20 µM (active)"},
      {"smiles": "CCCCCCCC[Si](OCC)(OCC)OCC", "outcome": "inactive"}
    ]}
  ]
}
